Molecules are shown by their SMILES. Activity calls are given as the source filed them.

Among the data in PubChem BioAssay are composite z-score and z-score values, retold here.

Experiment [1] relates to Plasmodium falciparum Sir2 (PF13_0152, Sir2A). As to the kind of experiment: Plasmodium falciparum Sir2A binding compounds – biochemical, small-molecule microarray, 635 nm fluorescence, primary screen (AID 1098).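 Also: score merges spot fluorescence intensity with its signal-to-noise ratio.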 As to conditions: fluorescence 635 nm, higher = more signal.
Experiment [2] is described as follows: probe aDKK1 binding to arrayed compounds – biochemical, biotinylated probe, 635/667 nm fluorescence, primary screen (AID 1099).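 Also: score merges 667nm spot fluorescence with signal to noise across triplicate slides.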 Particulars: small-molecule microarray, higher = more signal.
Experiment [3] in a line: probe aCHRDL2 binding to arrayed compounds – biochemical, biotinylated probe, 635/667 nm fluorescence, primary screen (AID 1100). As to conditions: small-molecule microarray, higher = more signal.
Experiment [4] is described as follows: change in splice reporter luminescence, either direction, cell-based, HEK293, spliceosome inhibition project, primary screen (AID 1101).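 Also: HEK293 cells carrying a splicing-competent luciferase reporter gene; test concentration not given here.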 Particulars: HEK293 splicing luciferase reporter, 24 h, higher = more signal, called active from +8 up or from −8 down.
In experiment [5] the target is Fibroblast growth factor 10 (Homo sapiens) (UniProt O15520). In words: compounds binding fibroblast growth factor 10 – biochemical, small-molecule microarray, 635 nm fluorescence, primary screen (AID 1102). As to conditions: FGF10 binding, fluorescence 635 nm, higher = more signal.
Fibroblast growth factor 10 (Homo sapiens), sequence (O15520 whole entry, looked up): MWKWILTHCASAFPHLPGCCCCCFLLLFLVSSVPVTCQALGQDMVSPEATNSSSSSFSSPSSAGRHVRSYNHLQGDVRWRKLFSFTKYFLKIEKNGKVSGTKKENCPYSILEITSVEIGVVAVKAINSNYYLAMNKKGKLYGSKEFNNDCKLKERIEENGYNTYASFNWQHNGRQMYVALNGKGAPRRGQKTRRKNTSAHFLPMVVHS
Experiment [6] relates to glycogen synthase kinase-3 (GSK3A per assay name; protocol says GSK3B). As to the kind of experiment: compounds binding glycogen synthase kinase-3 – biochemical, small-molecule microarray, 635 nm fluorescence, GSK3A, primary screen (AID 1103). Also: the record names both GSK3A and GSK3B. Particulars: fluorescence 635 nm, higher = more signal.
In experiment [7] the target is Epidermal growth factor receptor (Homo sapiens) (UniProt P00533). As to the kind of experiment: compounds binding epidermal growth factor receptor – biochemical, small-molecule microarray, 635 nm fluorescence, primary screen (AID 1104).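 Also: score merges 667 nm emission intensity with spot signal to noise over triplicate slides.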 Particulars: EGFR binding, higher = more signal.
Epidermal growth factor receptor (Homo sapiens), sequence (P00533 whole entry, looked up): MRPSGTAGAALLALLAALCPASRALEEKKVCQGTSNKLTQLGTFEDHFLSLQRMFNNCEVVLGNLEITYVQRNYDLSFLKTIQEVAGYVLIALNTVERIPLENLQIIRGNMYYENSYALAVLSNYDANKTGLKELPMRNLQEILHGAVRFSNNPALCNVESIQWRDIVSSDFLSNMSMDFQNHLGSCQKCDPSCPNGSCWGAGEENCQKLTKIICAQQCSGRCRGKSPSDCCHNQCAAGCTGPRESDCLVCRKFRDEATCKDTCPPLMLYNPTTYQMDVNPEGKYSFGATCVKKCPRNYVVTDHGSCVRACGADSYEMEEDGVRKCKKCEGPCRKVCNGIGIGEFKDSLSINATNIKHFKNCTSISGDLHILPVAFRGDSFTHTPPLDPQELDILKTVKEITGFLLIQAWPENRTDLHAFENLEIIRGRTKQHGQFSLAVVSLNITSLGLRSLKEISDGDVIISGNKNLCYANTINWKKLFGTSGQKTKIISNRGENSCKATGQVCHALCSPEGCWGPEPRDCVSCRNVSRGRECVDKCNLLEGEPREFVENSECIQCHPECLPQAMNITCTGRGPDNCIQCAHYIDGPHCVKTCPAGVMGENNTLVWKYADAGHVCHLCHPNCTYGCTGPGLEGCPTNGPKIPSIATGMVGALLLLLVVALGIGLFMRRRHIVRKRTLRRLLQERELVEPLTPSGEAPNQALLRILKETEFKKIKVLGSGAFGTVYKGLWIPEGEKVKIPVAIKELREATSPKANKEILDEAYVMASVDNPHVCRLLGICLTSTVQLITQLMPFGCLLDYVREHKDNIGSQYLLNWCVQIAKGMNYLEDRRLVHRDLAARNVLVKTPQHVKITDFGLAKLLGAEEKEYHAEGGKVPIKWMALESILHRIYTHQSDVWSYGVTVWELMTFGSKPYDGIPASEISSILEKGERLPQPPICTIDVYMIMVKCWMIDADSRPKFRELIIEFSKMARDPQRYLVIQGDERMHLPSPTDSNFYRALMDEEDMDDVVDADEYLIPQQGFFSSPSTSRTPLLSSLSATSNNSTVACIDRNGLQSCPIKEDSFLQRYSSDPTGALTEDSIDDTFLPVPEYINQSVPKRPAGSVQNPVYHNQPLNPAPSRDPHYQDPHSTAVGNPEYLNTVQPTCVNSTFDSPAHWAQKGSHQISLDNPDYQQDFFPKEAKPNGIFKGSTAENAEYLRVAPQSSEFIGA
In experiment [8] the target is Follistatin-related protein 3 (Homo sapiens) (UniProt O95633). In words: compounds binding follistatin-related protein 3 – biochemical, small-molecule microarray, 635 nm fluorescence, primary screen (AID 1105).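 Also: score merges emission near 667 nm and signal to noise per printed spot across three slides.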 As to conditions: FSTL3 binding, higher = more signal.
Follistatin-related protein 3 (Homo sapiens), sequence (O95633 whole entry, looked up): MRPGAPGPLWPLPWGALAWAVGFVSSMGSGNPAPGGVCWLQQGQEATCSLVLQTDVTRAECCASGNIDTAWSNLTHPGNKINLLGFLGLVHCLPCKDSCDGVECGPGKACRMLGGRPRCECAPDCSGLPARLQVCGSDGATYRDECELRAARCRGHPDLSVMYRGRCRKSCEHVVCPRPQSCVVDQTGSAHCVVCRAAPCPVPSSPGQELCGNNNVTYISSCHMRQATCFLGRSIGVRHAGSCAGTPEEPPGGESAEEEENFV
Experiment [9] deals with Dickkopf-related protein 1 (Homo sapiens) (UniProt O94907). As to the kind of experiment: small molecules binding DKK1 protein – biochemical, small-molecule microarray, 635 nm fluorescence scan, primary screen (AID 1106).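 Also: score merges emission near 667 nm with signal to noise over three replicate slides.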 As to conditions: higher = more signal.
Dickkopf-related protein 1 (Homo sapiens), sequence (O94907 whole entry, looked up): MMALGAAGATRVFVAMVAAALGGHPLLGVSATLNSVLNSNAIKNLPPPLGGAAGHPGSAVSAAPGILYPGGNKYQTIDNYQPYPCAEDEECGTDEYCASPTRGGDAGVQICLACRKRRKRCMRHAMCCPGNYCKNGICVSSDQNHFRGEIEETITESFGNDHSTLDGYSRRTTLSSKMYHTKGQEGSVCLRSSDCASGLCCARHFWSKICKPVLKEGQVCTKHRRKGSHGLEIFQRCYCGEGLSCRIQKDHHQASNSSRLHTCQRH
The subject of experiment [10] is Inhibin beta A chain (activin A). In words: small molecules binding activin A – biochemical, small-molecule microarray, 635 nm fluorescence scan, primary screen (AID 1107).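 Also: mouse activin A protein probed at 4.33 µg/mL on printed slides; score merges bound-protein fluorescence near 667 nm with spot signal-to-noise.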 As to conditions: INHBA, higher = more signal.
Experiment [11] relates to Human papillomavirus type 1a protein E7 (residues 44-93). In words: small molecules binding HPV E7 44-93 – biochemical, small-molecule microarray, residues 44-93, 635 nm fluorescence, primary screen (AID 1108).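 Also: E7 fragment applied at 1 µg/mL in TBST for 1 h at 4 C; score combines spot fluorescence with its signal to noise ratio.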 As to conditions: fluorescence 635 nm, higher = more signal.
Experiment [12] is described as follows: hepatitis C replication reporter changes, two-sided – Huh7 cells, luciferase reporter, HCV replication inhibitor project, primary screen (AID 1109).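 Also: huh7 hepatoma cells harbouring a luciferase neomycin HCV replicon reporter; luciferase luminescence as measure of HCV replicon replication; test concentration not given here.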 Particulars: Huh7 HCV replicon luciferase reporter, 48 h; higher = more signal.
For experiment [13], the target named is Left-right determination factor 2 (Homo sapiens) (UniProt O00292). As to the kind of experiment: small molecules binding LEFTY2 protein – biochemical, small-molecule microarray, 635 nm fluorescence scan, primary screen (AID 1110). Particulars: higher = more signal.
Left-right determination factor 2 (Homo sapiens), sequence (O00292 whole entry, looked up): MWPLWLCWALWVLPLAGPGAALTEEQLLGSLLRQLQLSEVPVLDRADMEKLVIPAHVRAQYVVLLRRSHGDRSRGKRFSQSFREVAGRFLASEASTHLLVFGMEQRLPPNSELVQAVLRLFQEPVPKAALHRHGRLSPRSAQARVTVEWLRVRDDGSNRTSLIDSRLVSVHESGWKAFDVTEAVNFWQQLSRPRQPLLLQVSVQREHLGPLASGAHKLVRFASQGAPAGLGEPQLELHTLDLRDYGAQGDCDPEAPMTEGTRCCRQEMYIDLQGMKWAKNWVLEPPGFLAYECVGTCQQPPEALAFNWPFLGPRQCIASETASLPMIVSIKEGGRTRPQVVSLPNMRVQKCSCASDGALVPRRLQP
The target of experiment [14] is Calmodulin-1 (Homo sapiens) (UniProt P0DP23). As to the kind of experiment: small molecules binding calmodulin-1 with EGTA – biochemical, small-molecule microarray, Cy5-labelled CALM1, profiling panel (AID 1111).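 Also: labelled calmodulin applied in Tris saline Tween buffer holding calcium plus EGTA and DTT.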 Particulars: Cy5-CALM1 binding fluorescence, higher = more signal.
For experiment [15] the target is unchanged. In words: small molecules binding Ca-loaded calmodulin-1 – biochemical, small-molecule microarray, Cy5-labelled CALM1, plus calcium, artefact control for SMM control-protein annotation, profiling panel (AID 1112).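 Also: score merges spot fluorescence with signal to noise from triplicate slides.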 As to conditions: Cy5-CALM1 binding fluorescence, higher = more signal.
The nature of experiment [16]: probe aWnt5a binding to arrayed compounds – biochemical, biotinylated probe, 635/667 nm fluorescence, primary screen (AID 1113).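 Also: score merges 667 nm fluorescence intensity with signal-to-noise per printed feature.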 As to conditions: small-molecule microarray, higher = more signal.
A short description of experiment [17]: probe aShh binding to arrayed compounds – biochemical, biotinylated probe, 635/667 nm fluorescence, primary screen (AID 1114).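 Also: probe is biotin-labelled aShh protein from a stem cell growth factor screen; measures binding of labelled protein to compounds printed on the slide; score merges feature fluorescence at 667 nm with signal-to-noise.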 As to conditions: small-molecule microarray, higher = more signal.
The nature of experiment [18]: probe aNog binding to arrayed compounds – biochemical, biotinylated probe, 635/667 nm fluorescence, primary screen (AID 1115).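 Also: probe is biotinylated aNog protein used at 0.15 µg/mL for 1 h at 4 C; z-score combines 667 nm fluorescence of each spot with its signal to noise.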 As to conditions: small-molecule microarray, higher = more signal.
For experiment [19], the target named is Torsin-1A-interacting protein 1 (Homo sapiens) (UniProt Q5JTV8). As to the kind of experiment: compound microarray binding of lysate hLAP1 – cell lysate, small-molecule microarray, COS7 lysate, 635/667 nm fluorescence, primary screen (AID 1116). As to conditions: 635 nm fluorescence, higher = more signal.
Torsin-1A-interacting protein 1 (Homo sapiens), sequence (Q5JTV8 whole entry, looked up): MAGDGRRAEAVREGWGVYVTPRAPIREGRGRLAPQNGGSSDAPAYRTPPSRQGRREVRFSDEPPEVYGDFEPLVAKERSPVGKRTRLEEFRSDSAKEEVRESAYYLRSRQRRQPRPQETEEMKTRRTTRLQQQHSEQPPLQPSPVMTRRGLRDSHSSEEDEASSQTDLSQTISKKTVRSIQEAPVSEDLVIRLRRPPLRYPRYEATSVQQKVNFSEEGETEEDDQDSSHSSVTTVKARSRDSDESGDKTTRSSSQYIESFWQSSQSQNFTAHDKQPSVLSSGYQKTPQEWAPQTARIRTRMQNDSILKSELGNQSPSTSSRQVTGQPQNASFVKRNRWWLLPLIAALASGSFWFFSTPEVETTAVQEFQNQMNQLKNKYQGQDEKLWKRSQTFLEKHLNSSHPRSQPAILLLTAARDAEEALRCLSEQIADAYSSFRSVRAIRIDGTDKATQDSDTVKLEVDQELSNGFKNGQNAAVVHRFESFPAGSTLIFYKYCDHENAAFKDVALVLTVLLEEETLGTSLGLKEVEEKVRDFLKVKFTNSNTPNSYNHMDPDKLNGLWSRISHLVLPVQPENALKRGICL
The target of experiment [20] is Alpha-bungarotoxin (Bungarus multicinctus) (UniProt P60615). As to the kind of experiment: compounds binding labelled alpha-BTX control protein – biochemical, small-molecule microarray, Alexa647 label, 635/667 nm fluorescence, artefact control for SMM control protein annotation, profiling panel (AID 1117). As to conditions: alpha-BTX-A647 binding fluorescence, higher = more signal.
Alpha-bungarotoxin (Bungarus multicinctus), sequence (P60615 whole entry, looked up): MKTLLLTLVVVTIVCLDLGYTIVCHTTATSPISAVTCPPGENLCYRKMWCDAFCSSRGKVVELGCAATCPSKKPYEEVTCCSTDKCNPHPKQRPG

Regarding `CC1CC/C=C\[C@H]2OC34C=CCN(C(C)(C)C)C(=O)[C@H]3N(CCCO)C(=O)[C@@H]4C2C(=O)O1` (stereo not given in full), the composite z-score in experiment [1] is 0.28; in experiment [2] it was -0.107; in [3] it was 0.4; in experiment [5], -0.0987; in experiment [6], -0.592; in experiment [7], -0.927. Further, the composite z-score in [8] was -0.943; in experiment [9], -0.863; in experiment [10], 0.406; in [11] it was -0.0793; in experiment [13] it was -0.19; in [14], -0.128. Further, the composite z-score in [15] was 0.588; in experiment [16], -0.105; in [17] it was 0.0278; in experiment [18], 0.0215; in experiment [19], 1.42; in experiment [20], -1.18. For the same compound, the z-score in [4] was 0.964 (inactive); in experiment [12], -0.751.
Consider `O=C1C=C(c2ccccc2)C(=O)C2=C1CC([C@H]1Oc3ccccc3S(=O)(=O)N3CCC[C@@H]13)=CC2`, for which the composite z-score was -0.365 in experiment [1]; -0.191 in experiment [2]; -0.569 in experiment [3]; 0.0925 in experiment [5]; -0.009 in [6]; 0.0548 in experiment [7]. Besides, the composite z-score was -0.365 in experiment [8]; 0.155 in experiment [9]; 0.718 in experiment [10]; 0.529 in [11]; 0.0208 in experiment [13]; 0.042 in experiment [14]. Further, the composite z-score in experiment [15] was -0.207; in [16], -0.124; in experiment [17] it was -0.304; in [18], -0.172; in [19], 0.0279; in experiment [20] it was 0.0221. For the same compound, the results for the z-score in experiment [4] and in experiment [12] were -2.32 (inactive) and -3.98, respectively.
Consider `[N-]=[N+]=Nc1ccccc1[C@@H]1OC(c2ccc(OCCCO)cc2)=N[C@]1(Cc1ccccc1)C(=O)NCCN1CCOCC1`, for which the composite z-score was 0.669 in experiment [1]; 0.652 in [2]; 0.825 in experiment [3]; 1.1 in experiment [5]; 0.774 in [6]; -0.04 in [7]. For the same compound, the composite z-score in experiment [8] was 0.952; in experiment [9], -0.326; in experiment [10], 0.33; in experiment [11], 1.5; in experiment [13], -0.429; in experiment [14] it was -0.0408. For the same compound, the composite z-score in experiment [15] is 0.741; in [16], 0.0044; in experiment [17], 0.185; in experiment [18], 0.996; in experiment [19] it was 1.52; in [20] it was 1.23. Further, the z-score is -0.299 (inactive) in experiment [4] and -2.41 in experiment [12].
Turning to `CCCC#C[Si](O[C@H](CC)c1cn(Cc2ccccc2)nn1)(C(C)C)C(C)C`, the composite z-score in experiment [1] was 0.524; in [2], 0.109; in [3], -0.263; in experiment [5] it was 0.852; in experiment [6], 0.49; in experiment [7], 0.375. The composite z-score is 1.11 in experiment [8]; 0.576 in [9]; -0.0374 in [10]; 1.29 in experiment [11]; 0.631 in experiment [13]; -0.0722 in experiment [14]. Further, the composite z-score is -0.337 in [15]; 0.0799 in [16]; -0.153 in experiment [17]; -0.234 in experiment [18]; 0.927 in [19]; 1.11 in experiment [20]. The z-score in experiment [4] was -0.539 (inactive); in experiment [12], -0.283.
On to `CC(C)c1nc2cc(Br)ccc2c(=O)o1`, for which the composite z-score in experiment [1] is 0.338; in [2], 0.444; in [3], -0.123; in experiment [5] it was 0.755; in [6] it was 1.02; in experiment [7] it was 0.397. The composite z-score in [8] is 0.523; in [9], 0.359; in experiment [10] it was -0.585; in experiment [11], 1.32; in [13], 0.371; in experiment [14], 2. Besides, the composite z-score in experiment [15] is 0.93; in experiment [16], -0.0367; in experiment [17], -0.427; in [18] it was 0.418; in [19], 1.61; in experiment [20], 0.868. For the same compound, the figures for the z-score in experiment [4] and in [12] were 1.44 (inactive) and -0.559, respectively.
On to `CCCC=C(CCC)[C@@H](NC(=O)c1ccc(C(F)(F)F)cc1)c1ccc(C(F)(F)F)cc1`, for which the composite z-score is 0.654 in experiment [1]; 0.73 in [2]; 1.09 in experiment [3]; 0.793 in experiment [5]; 1.13 in [6]; -0.254 in experiment [7]. The composite z-score is 0.468 in [8]; -0.906 in experiment [9]; 0.932 in [10]; 1.36 in experiment [11]; -0.203 in [13]; 1.72 in experiment [14]. The composite z-score came out at 1.09 in experiment [15]; 0.253 in experiment [16]; 0.778 in experiment [17]; 1.78 in experiment [18]; 0.926 in experiment [19]; 0.942 in experiment [20]. Moreover, the z-score was -3.17 (inactive) in experiment [4] and -1.5 in experiment [12].
